TLR9-MyD88 inh: blocks human TLR9 binding to MyD88 | Q9NR96+Q99836 | CHO BLA complementation TLR9-MyD88, CCF4 FRET ratio | inhibition, % at 4.98 µM | 0.21% of 340,000 active | AID 504734;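 active = inhibition above the mean over all tested compounds plus 3 SD, cut at about 21% in these data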;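 also: 0% = DMSO only wells and 100% = clavulanate BLA inhibitor control wells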
TLR4-MyD88 BLA: blocks binding of human TLR4 to MyD88; inhibition, % at 8.4 µM; O00206+Q99836; 0.18% of 200,000 active; HeLa CL3-4 TLR4/MyD88 BLA complementation, FRET ratio; in the data active = inhibition above about 25%;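 also: 0% = vehicle and 100% = reference inhibitor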
Target sequence (O00206 whole entry, looked up): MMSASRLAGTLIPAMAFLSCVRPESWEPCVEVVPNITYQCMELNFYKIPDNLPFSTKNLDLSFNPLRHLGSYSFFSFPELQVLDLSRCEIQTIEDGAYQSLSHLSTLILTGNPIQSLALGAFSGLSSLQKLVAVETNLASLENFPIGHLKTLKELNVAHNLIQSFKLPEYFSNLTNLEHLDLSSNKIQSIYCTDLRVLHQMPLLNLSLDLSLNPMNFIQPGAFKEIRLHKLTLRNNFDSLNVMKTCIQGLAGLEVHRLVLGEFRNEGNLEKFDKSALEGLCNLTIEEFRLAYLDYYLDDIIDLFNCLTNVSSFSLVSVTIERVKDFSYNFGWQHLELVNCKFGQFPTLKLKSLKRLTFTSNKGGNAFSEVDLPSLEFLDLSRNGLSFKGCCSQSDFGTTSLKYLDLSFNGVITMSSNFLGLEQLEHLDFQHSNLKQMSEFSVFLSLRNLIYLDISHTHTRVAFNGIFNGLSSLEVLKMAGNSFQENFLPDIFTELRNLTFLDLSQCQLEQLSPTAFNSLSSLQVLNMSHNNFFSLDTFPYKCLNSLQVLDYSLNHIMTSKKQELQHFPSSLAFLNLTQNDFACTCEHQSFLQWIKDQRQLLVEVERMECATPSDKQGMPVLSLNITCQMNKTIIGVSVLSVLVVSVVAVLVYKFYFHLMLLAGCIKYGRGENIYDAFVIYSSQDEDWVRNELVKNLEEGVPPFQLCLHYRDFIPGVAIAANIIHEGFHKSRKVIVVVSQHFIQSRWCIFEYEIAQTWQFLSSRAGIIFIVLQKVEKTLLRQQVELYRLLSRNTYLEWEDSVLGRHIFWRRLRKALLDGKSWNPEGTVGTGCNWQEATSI
Target sequence (Q99836 whole entry, looked up): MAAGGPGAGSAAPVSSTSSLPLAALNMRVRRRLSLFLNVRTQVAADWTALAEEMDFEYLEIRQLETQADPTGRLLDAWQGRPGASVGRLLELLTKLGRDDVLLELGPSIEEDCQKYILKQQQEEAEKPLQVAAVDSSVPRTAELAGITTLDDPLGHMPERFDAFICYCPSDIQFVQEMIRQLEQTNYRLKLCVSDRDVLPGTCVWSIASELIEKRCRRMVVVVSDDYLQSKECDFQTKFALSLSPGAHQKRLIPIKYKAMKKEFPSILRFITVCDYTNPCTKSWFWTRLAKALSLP
Beta2AR agonist: agonists of human beta-2 adrenergic receptor inducing internalization | Am2.2-beta2AR cells, FAP receptor internalization, flow cytometry | 0.43% of 340,000 active | P07550 | AID 504454 | response, % (test concentration not listed);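 active = response above a set limit, near 3 SD of response in nonfluorescent compounds, cut at about 42% in these data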
NOD2-RIPK2 inh: blocks binding of human NOD2 to RIPK2 | CHO BLA complementation NOD2-RIPK2, CCF4 ratio | inhibition, % at 4.98 µM | 0.38% of 360,000 active | AID 624267; in the data active = inhibition above about 21%;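 also: 0% = vehicle only and 100% = reference blocker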
NTR1 ag: agonists of human neurotensin receptor NTR1; 0.17% of 330,000 active; P30989; NTR1-U2OS beta-arrestin-GFP spot imaging, agonist mode; AID 493036; activation, % at 20 µM;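 active = activation at or above 40% of the spot to cytoplasm intensity ratio, with at least 20 cells analyzed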;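 also: 0% = DMSO without peptide and 100% = 100 nM NTR1 peptide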
ABHD5 PLIN5 PPI: inhibitors of human ABHD5-perilipin-5 interaction; Split G. princeps luciferase complementation, luminescence, 4 h; inhibition, % at 4 µM; 0.78% of 360,000 active; AID 602281;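 active = inhibition above the mean inhibition across every tested compound plus 3 SD, cut at about 22% in these data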;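 also: 0% = DMSO only wells and the 100% control is not disclosed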
TLR9-MyD88 conf: TLR9-MyD88 interaction inhibition, confirmation; shares compounds with TLR9-MyD88 inh; CHO TLR9/MyD88 BLA complementation, CCF4 FRET ratio; inhibition, % at 4.98 µM; 51% of 680 active; AID 540250;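 active = mean inhibition across three repeats above about 21% taken from the earlier screen, limit read from the data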;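 also: blue over green emission ratio reports constitutive TLR9 MyD88 association via BLA complementation; 0% = DMSO vehicle wells and 100% = clavulanate BLA inhibitor wells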
BLA counter-1: non-selective beta-lactamase inhibitors in TLR9-MyD88 counter-screen | CHO-BLA cells, CCF4 FRET ratio, BLA reporter | shares compounds with TLR9-MyD88 inh | inhibition, % at 4.98 µM | 7% of 680 active;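 active = mean inhibition above a 50% cutoff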;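 also: counterscreen of TLR9-MyD88 hits on CMV-driven BLA in CHO-K1 cells; 0% = DMSO alone and 100% = clavulanate blocking BLA; higher means less blue over green ratio so more BLA blockade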
TLR9 CHO tox: counter-screen for TLR9-MyD88 inhibitors: cytotoxicity in CHO cells; shares compounds with TLR9-MyD88 inh; luminescence; inhibition, % at 4.98 µM; 39% of 680 active; AID 588336; in the data active = inhibition above about 11%
ABHD5-PLIN5 conf: confirmation of human ABHD5-PLIN5 interaction inhibitors. shares compounds with ABHD5 PLIN5 PPI. biochemical ABHD5-PLIN5 interaction, luminescence. inhibition, % at 4 µM. 67% of 2,200 active; in the data active = inhibition above about 23%;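 also: 0% = DMSO vehicle wells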
HNF4 counter: active in HNF4 split-luciferase counter-screen for ABHD5-PLIN5 inhibitors | shares compounds with ABHD5 PLIN5 PPI | AID 651674 | inhibition, % at 4 µM | 77% of 2,200 active | HNF4 dimerization, luminescence, biochemical;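 active = mean inhibition across replicate wells exceeding the computed hit threshold, cut at about 13% in these data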;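 also: light from luciferase halves that rejoin when HNF4 fusion proteins dimerize; 0% = DMSO only wells and the 100% control is not given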
NOD2 RIPK2 conf: NOD2-RIPK2 interaction inhibition confirmed | shares compounds with NOD2-RIPK2 inh | CHO cells, NOD2-RIPK2 BLA complementation, CCF4 FRET | 70% of 1,200 active | AID 624370 | inhibition, % at 4.98 µM;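 active = mean inhibition across replicates above a set limit taken from the earlier primary screen, cut at about 21% in these data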;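 also: 0% = DMSO-only wells and the high end = clavulanate BLA-blocked wells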
BLA counter-2: counter-screen for NOD2-RIPK2 interaction inhibitors: BLA reporter; shares compounds with NOD2-RIPK2 inh; CHO BLA reporter, CCF4 FRET ratio, counterscreen; inhibition, % at 4.98 µM; 57% of 1,200 active; AID 624371;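 active = mean inhibition above the low-control mean inhibition plus three low-control SD, cut at about 11% in these data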;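 also: 0% = DMSO only wells and 100% = clavulanate high control wells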
* hit, by the source's call; . = no result given. Hits are enriched below; roughly 1.5% of the tested compounds scored in any of these assays.

SMILES	TLR9-MyD88 inh	TLR4-MyD88 BLA	Beta2AR agonist	NOD2-RIPK2 inh	NTR1 ag	ABHD5 PLIN5 PPI	TLR9-MyD88 conf	BLA counter-1	TLR9 CHO tox	NOD2 RIPK2 conf	BLA counter-2	others
O=C1Nc2ccc(Br)cc2C12NNc1ccccc1O2 (centres undefined)	32.8*	21.3	-400.4	35.8*	-2.8	5.0	26.0*	21.4	0.3	34.7*	47.4*
COc1cc(/C=C/C(=O)/C=C(O)/C=C/c2ccc(O)c(OC)c2)ccc1O	28.0*	.	-102.2	53.5*	7.3	13.4	29.9*	27.6	6.0	55.4*	56.9*
N#Cc1ccc(S(=O)(=O)N2CCCCC2c2cc(C(=O)NCc3ccccc3)no2)cc1 (centres undefined)	.	.	.	-2.1	.	-2.5	.	.	.	.	.
COc1ccc(-c2cc3ccc(O)cc3oc2=O)cc1	21.5*	.	3.4	38.9*	3.5	13.2	17.5	26.2	1.4	42.7*	51.8*
CCN(CC)c1ccc(/C=C2/SC(=O)N(C(C)C)C2=O)o1	30.6*	7.4	-199.7	64.7*	.	93.0*	8.1	3.8	61.1*	27.4*	14.9*	ABHD5-PLIN5 conf=73.2*;HNF4 counter=109.5*
O=C(NCc1ccccc1C(F)(F)F)c1cccc2c1C(=O)c1ccc(N3CCC(N4CCCCC4)CC3)cc1S2(=O)=O	30.5*	.	.	67.8*	.	12.1	29.7*	40.8	5.3	73.3*	69.8*
O=C1C=CC(=O)N1CCNc1ncc(C(F)(F)F)cc1Cl	27.9*	8.6	69.2*	47.2*	28.9	45.2*	31.6*	10.7	99.5*	85.9*	23.5*	ABHD5-PLIN5 conf=61.4*;HNF4 counter=107.0*
Nc1nc(-c2ccc(F)cc2)cc(C(F)(F)F)n1	3.1	-8.4	-5.1	-4.8	2.6	-2.5	.	.	.	.	.
CC(C)CCN1C(=O)c2cccc3c(N)ccc(c23)C1=O	54.9*	.	-261.1	70.4*	-1.4	2.2	33.2*	29.4	1.1	63.6*	70.4*
CCn1c(Cl)c(C=O)s/c1=N\S(=O)(=O)c1ccccc1	48.3*	.	114.6*	93.5*	-2.0	48.1*	52.5*	29.2	96.2*	97.9*	38.3*	ABHD5-PLIN5 conf=70.6*;HNF4 counter=105.1*
CC1CCCC(C)N1S(=O)(=O)c1ccc(Cl)cc1 (centres undefined)	-8.4	.	1.9	5.1	2.7	-12.9	.	.	.	.	.
CCN(CC)c1ccc(/C=C/c2cc(-c3ccccc3)c3ccccc3n2)cc1	55.0*	.	-874.1	69.3*	.	0.9	70.1*	80.2*	4.9	80.5*	86.1*
O=C(Nc1ccc2oc(-c3ccccc3)nc2c1)c1ccccc1F	1.7	3.0	-1.4	2.6	-2.7	1.0	.	.	.	.	.
CC(=NNc1nc2ccccc2o1)c1ncccn1	26.1*	.	4.6	26.6*	.	2.9	20.0	10.4	98.8*	33.8*	30.2*
Fc1ccc(-c2nc3c(Cl)cc(C(F)(F)F)cn3c2Cc2cccc(F)c2)cc1	.	.	.	-27.0	.	15.2	.	.	.	.	.
COc1ccccc1N(C(C)=O)C1=C(Cl)C(=O)c2ccccc2C1=O	65.2*	.	.	89.6*	.	93.3*	86.2*	23.5	102.0*	95.8*	50.8*	ABHD5-PLIN5 conf=100.3*;HNF4 counter=110.6*
CN1CCN(C2Cc3cc(Cl)ccc3Sc3cc(F)ccc32)CC1 (centres undefined)	-9.5	.	16.8	5.7	11.0	10.0	.	.	.	.	.
COC(=O)[C@]12CCCCC=C1N(Cc1ccccc1)C(=O)[C@H](CC(=O)NCCC(C)C)C2	.	.	.	-4.6	.	-2.0	.	.	.	.	.
Cc1ccccc1Nc1cccc2nonc12	45.9*	22.7	1.1	40.7*	0.1	-13.4	22.3*	27.6	-2.2	53.4*	56.7*
c1ccc(COc2ccc(-c3cc4nc(NCCCn5ccnc5)ccn4n3)cc2)cc1	.	.	.	7.2	.	4.3	.	.	.	.	.
CN(C(=O)CN1C(=O)c2cccc(N)c2C1=O)C1CCCCC1	29.1*	.	-18.6	60.8*	-0.4	4.2	17.4	20.0	1.6	50.9*	48.8*
COc1cc(OC)nc(-n2ncc(Br)c(Br)c2=O)n1	22.7*	7.5	25.0	50.3*	.	13.3	27.3*	22.5	99.5*	59.8*	9.8
CCOC(=O)c1ccc(NC(=O)C2CCN(S(=O)(=O)c3ccccc3)CC2)cc1	-23.0	-21.9	15.6	3.9	0.6	2.7	.	.	.	.	.
CC(=O)Nc1ccc(NC(=O)c2nc(S(=O)(=O)Cc3cccc(C)c3)ncc2Cl)cc1	26.7*	.	17.8	82.0*	1.2	65.6*	43.5*	33.9	96.7*	81.0*	44.1*
COCCNC(=O)C1(C)CCN(Cc2cccc(Oc3ccccc3)c2)C1 (centres undefined)	.	.	.	-9.1	.	2.8	.	.	.	.	.
SMILES	TLR9-MyD88 inh	TLR4-MyD88 BLA	Beta2AR agonist	NOD2-RIPK2 inh	NTR1 ag	ABHD5 PLIN5 PPI	TLR9-MyD88 conf	BLA counter-1	TLR9 CHO tox	NOD2 RIPK2 conf	BLA counter-2	others
O=C(CCCN1CCC(C(O)c2ccc(F)cc2)CC1)c1ccc(F)cc1 (centres undefined)	.	.	.	0.4	.	-5.2	.	.	.	.	.
NC(=O)c1c(NC(=O)c2ccccc2F)sc2c1CCC2	1.2	.	.	0.8	.	2.8	.	.	.	.	.
Cc1ccc(C)c(-n2sc3ccc(F)cc3c2=O)c1	31.2*	.	3.8	26.0*	-0.1	99.8*	7.3	1.8	42.6*	33.0*	15.3*	ABHD5-PLIN5 conf=76.2*;HNF4 counter=114.4*
N#Cc1ccc(-c2nc3c4ccccc4ccn3c2Cc2cccc(Cl)c2)cc1	.	.	.	-6.0	.	0.4	.	.	.	.	.
Cc1ccc(NC(=O)c2nc(S(=O)(=O)Cc3ccccc3C)ncc2Cl)cc1C	40.7*	.	32.5	97.0*	10.2	71.7*	35.0*	12.8	82.7*	85.6*	33.4*	ABHD5-PLIN5 conf=97.9*;HNF4 counter=97.4*
Nc1cccc(N2C(=O)c3cccc4c(N)ccc(c34)C2=O)c1	6.8	.	-156.0	4.8	-3.1	4.1	.	.	.	.	.

Source: PubChem BioAssay
